Source: PubChem BioAssay AID602342 (Broad Institute, 2012)
Among all 340,000 compounds or so, about 1,000 (0.29%) were called active. The sample as a whole holds a higher share of actives than the screen did. Values without a mark were called inactive.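 Rule for the calls: active = mean replicate activation score at least 90 and every replicate individually at or above 90; inconclusive = only one of the two criteria met; inactive = neither criterion met.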

Experiment: compounds raising miR-122 luciferase sensor output – cell-based, single point, plate reader, miR-122 inhibitor project, primary screen (AID 602342);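 note: higher luciferase means less miR-122 activity so hits act as miR-122 inhibitors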
Settings: Huh7 miR-122 Renilla luciferase sensor, 48 h, hits give high values, neutral wells = 0, positive control = 100; at 16.7 µM unless noted

| Compound | activation (reporter increase) |
| --- | --- |
| O=C(NN=Cc1ccccc1)c1ccccc1 | -2.03% [at 12.5 µM] |
| COc1ccc(S(=O)(=O)Nc2ccc3c(c2)OCO3)cc1Cl | 37.2% [at 12.5 µM] |
| CC(C)c1ccc(S(=O)(=O)NC2CCCC2)cc1 | 51.5% [at 12.5 µM] |
| CCC(=O)N1[C@@H]2c3ccc(-c4cccnc4)c(=O)n3C[C@H]1[C@H](CO)[C@H]2C(=O)N1CCc2ccccc2C1 | 2.45% |
| CCOC(=O)c1c(C)[nH]c(C)c1S(=O)(=O)NCCCc1ccco1 | 128% [at 12.5 µM] (active) |
| COc1ccc(OC)c(/C=N/NC(=O)c2ccc[n+](CC(=O)c3ccccc3)c2)c1 | -4.06% [at 12.5 µM] |
| C[C@@H]1CN([C@@H](C)CO)C(=O)c2cc(NC(=O)Nc3cccc4ccccc34)ccc2O[C@H]1CN(C)Cc1ccc(Oc2ccccc2)cc1 | -7.47% |
| C[C@@H]1CCCCO[C@H](CN(C)C(=O)NC2CCCCC2)[C@@H](C)CN([C@H](C)CO)C(=O)c2cc(NC(=O)CCC(F)(F)F)ccc2O1 | 4.05% |
| C[C@@H]1CN([C@H](C)CO)C(=O)c2cccc(NC(=O)c3cnccn3)c2O[C@@H]1CN(C)Cc1ccncc1 | -3.39% |
| CCS(=O)(=O)c1ccc(O)c(NC(=O)COc2ccc(Cl)cc2)c1 | 2.08% [at 12.5 µM] |
| Cc1ccc(S(=O)(=O)Nc2ccc3c(c2)C(=O)N([C@H](C)CO)C[C@H](C)[C@H](CN(C)S(=O)(=O)c2ccc(F)cc2)O3)cc1 | -7.86% |
| Cc1noc(C)c1S(=O)(=O)Nc1ccc(C(=O)O)cc1 | 0.153% [at 12.5 µM] |
| COc1ccc(F)cc1S(=O)(=O)Nc1ccc2c(c1)OCO2 | 99.7% [at 12.5 µM] (active) |
| O=C(N[C@@H]1CC[C@H](CCn2cc(C3CC3)nn2)O[C@H]1CO)c1cccnc1 | -7.57% |
| CN1C(=O)c2cc(NC(=O)c3ccc(F)c(F)c3)ccc2OC[C@H]2O[C@@H](CC(=O)N3CCCCC3)CC[C@H]21 | -8.45% |
| Cc1ccc(S(=O)(=O)Nc2ccc3ncccc3c2)cc1 | 146% [at 12.5 µM] (active) |
| CCOc1ccc(C(=O)Nc2cccc(-c3ccc4nncn4n3)c2)cc1 | -5.49% [at 12.5 µM] |
| CC(C)NC(=O)N(C)C[C@H]1Oc2ncc(C#CC3CCCCC3)cc2C(=O)N([C@H](C)CO)C[C@@H]1C | -2.95% |
| O=S(=O)(Nc1ccc(Oc2ncccn2)c(Cl)c1)c1ccc(F)cc1 | 8.55% [at 12.5 µM] |
| CCOc1ccc(S(=O)(=O)Nc2ccncc2)c(C)c1C | 20.9% [at 12.5 µM] |
| Cn1c(=O)c2cn(-c3cccc4ccccc34)cc2n(C)c1=O | -1.8% [at 12.5 µM] |
| COc1ccc(OC)c(S(=O)(=O)Nc2c(C)nn(C)c2C)c1 | 21.9% [at 12.5 µM] |
| CC1=C(C)CC(C(=O)NNC(=O)c2ccccc2O)C(C(=O)O)C1 (stereo unspecified) | 151% [at 12.5 µM] (active) |
| CC(C)CNS(=O)(=O)c1ccc(CCC(=O)NCc2ccc(Cl)cc2)cc1 | 15.1% [at 12.5 µM] |
| Cc1cc(C(C)(C)C)cc(S(=O)(=O)Nc2ccc(C(=O)O)cc2)c1C | 165% [at 12.5 µM] (active) |
| CN1C(=O)c2cc(NS(=O)(=O)c3ccc(Cl)cc3)ccc2OC[C@H]2O[C@@H](CC(=O)O)CC[C@H]21 | 37.8% |

| Compound | activation (reporter increase) |
| --- | --- |
| COc1ccc(OC)c(-n2cc3c(=O)n(C)c(=O)n(C)c3c2)c1 | 102% [at 12.5 µM] (active) |
| O=C(CN1CCOCC1)Nc1c(Cl)cc(Cl)cc1Cl | -6.99% [at 12.5 µM] |
| COc1ccc(NS(=O)(=O)c2ccc(F)cc2F)cn1 | -2.63% [at 12.5 µM] |
| C[C@@H]1CN([C@@H](C)CO)C(=O)c2cc(NC(=O)Cc3ccccc3)ccc2O[C@@H](C)CCCCO[C@H]1CN(C)C(=O)Cc1ccccc1 | 0.724% |
| C[C@H](CO)N1C[C@H](C)[C@H](CN(C)CC2CCCCC2)Oc2c(NC(=O)c3cnccn3)cccc2C1=O | 119% (active) |
| O=C(CN1CCOCC1)Nc1ccc(NC(=O)CN2CCOCC2)c(Cl)c1 | 4.91% [at 12.5 µM] |
| Cc1noc(C)c1NC(=O)N(C)C[C@H]1OCCCC[C@H](C)Oc2ccc(NC(=O)Nc3ccccc3)cc2C(=O)N([C@H](C)CO)C[C@@H]1C | -0.276% |
| COc1ccc(C)cc1S(=O)(=O)Nc1cccc(Cl)c1Cl | 66.7% [at 12.5 µM] |
| O=C(C[C@@H]1CC[C@@H]2[C@H](COC[C@@H](O)CN2Cc2ccc(F)cc2)O1)NCc1ccncn1 | 5.81% |
| COc1ccc(CNS(=O)(=O)c2cc3c4c(c2)CCN4C(=O)CC3)cc1 | 2.78% [at 12.5 µM] |
| CNC(=O)C[C@@H]1CC[C@@H]2[C@H](COC[C@H](O)CN2Cc2ccc(C(F)(F)F)cc2)O1 | 1.05% |
| O=C(C[C@@H]1CC[C@H]2[C@@H](COC[C@@H](O)CN2C(=O)c2ccc3c(c2)OCO3)O1)NC1Cc2ccccc2C1 | 5.8% |
| C[C@@H]1CN([C@H](C)CO)C(=O)c2cc(C#CCN(C)C)cnc2O[C@H]1CN(C)C(=O)NC1CCCC1 | 26% |
| CN1C(=O)c2cc(NC(=O)c3cscn3)ccc2OC[C@@H]2O[C@H](CC(=O)N3CCCCC3)CC[C@H]21 | 4.63% |
| CCCN1C[C@H](C)[C@@H](OC)CN(C)C(=O)c2ccc(NC(=O)CC)cc2OC[C@@H]1C | 4.54% |
| CCOc1ccccc1CNS(=O)(=O)c1cc(-c2cc(C)no2)ccc1C | 54.4% [at 12.5 µM] |
| Cc1noc(C)c1NC(=O)Nc1ccc2c(c1)CC(=O)N([C@@H](C)CO)C[C@@H](C)[C@H](CN(C)Cc1ccc(Oc3ccccc3)cc1)O2 | -3.38% |
| Cc1cc(-c2ccc(C)c(S(=O)(=O)Nc3ccc(S(N)(=O)=O)cc3)c2)on1 | 5.41% [at 12.5 µM] |
| CN(C)CCCNC(=O)C[C@@H]1C=C[C@H](NC(=O)Cc2cccnc2)[C@H](CO)O1 | 15.8% |
| CC(C)c1cc(C(=O)O)on1 | 8.11% [at 12.5 µM] |
| COc1ccc(CN(C)C[C@H]2Oc3c(NS(=O)(=O)c4ccccc4)cccc3C(=O)N([C@@H](C)CO)C[C@H]2C)cc1 | 4.79% |
| O=C(NC1CCCC1)[C@@H]1[C@@H](CO)[C@@H]2Cn3c(ccc(-c4ccc(F)cc4)c3=O)[C@H]1N2Cc1cocn1 | 1.2% |
| CC(C)c1cc(C(=O)O)n[nH]1 | 143% [at 12.5 µM] (active) |
| C[C@H](CO)N1C[C@H](C)[C@H](CN(C)C(=O)NC2CCCCC2)OCCCC[C@H](C)Oc2ccc(NC(=O)Nc3ccc4c(c3)OCO4)cc2C1=O | -2.47% |
| COc1ccc(NC(=O)N(C)C[C@@H]2Oc3ccc(NC(=O)Cc4cn(C)c5ccccc45)cc3CC(=O)N([C@@H](C)CO)C[C@H]2C)cc1 | -1.9% |
| Cc1cc(C(=O)N/N=C\C(Br)=C\c2ccccc2)c(C)o1 | 1.4% [at 12.5 µM] |

| Compound | activation (reporter increase) |
| --- | --- |
| C[C@H](CO)N1C[C@H](C)[C@H](CN(C)S(C)(=O)=O)Oc2ncc(C3=CCCCC3)cc2C1=O | 2.67% |
| COc1ccc(C)cc1S(=O)(=O)NC1CCCCC1 | 375% [at 12.5 µM] (active) |
| CO[C@H]1CN(C)C(=O)c2ccc(NC(=O)Cc3ccccc3)cc2OC[C@@H](C)N(C(C)=O)C[C@H]1C | -19.6% |
| COc1ccc(NS(=O)(=O)c2ccc(NC(=O)c3ccc(N(C)S(C)(=O)=O)cc3)cc2)cc1 | 3.93% [at 12.5 µM] |
| O=C(NNC(=O)c1ccccc1O)c1ccccc1O | 530% [at 12.5 µM] (active) |
| COc1ccc(S(=O)(=O)Nc2ccc(F)cc2)c(C)c1C | 231% [at 12.5 µM] (active) |
| CCCNc1ncnc2sc(C)c(C)c12 | 122% [at 12.5 µM] (active) |
| CCCNC(=O)Nc1ccc2c(c1)C(=O)N(C)[C@@H]1CC[C@@H](CC(=O)NC)O[C@H]1CO2 | -13.3% |
| O=C(NNC(=O)C1CCC1)c1ccccc1 | 1.59% [at 12.5 µM] |
| CCOc1ncccc1C(=O)NNC(=O)c1cccc(S(=O)(=O)Nc2ccccc2OC)c1 | -0.667% [at 12.5 µM] |
| OC[C@@H]1[C@H](c2ccc(C#CC3CC3)cc2)[C@@H]2CN(CCC(F)(F)F)CCCCN12 | 12.9% |
| C[C@@H]1CCCCO[C@H](CN(C)C(=O)c2ccccc2)[C@H](C)CN([C@H](C)CO)C(=O)c2cc(N(C)C)ccc2O1 | -6.07% |
| CS(=O)(=O)N(CC(=O)Nc1ccc(Cl)c(Cl)c1)C1CCCCC1 | 174% [at 12.5 µM] (active) |
| CCC(=O)N1[C@H](CO)[C@@H]2c3ccccc3N(S(=O)(=O)c3ccccc3C)C[C@@H]21 | 0% |
| COc1ccc(OC)c(S(=O)(=O)Nc2cccc(-c3ccc4nncn4n3)c2)c1 | 333% [at 12.5 µM] (active) |
| NC(=O)c1cc(S(=O)(=O)NCCCc2ccco2)cs1 | 2.02% [at 12.5 µM] |
| CC(C)c1cc(C(=O)N/N=C/C(Br)=C/c2ccccc2)n[nH]1 | 122% [at 12.5 µM] (active) |
| COc1cccc(-c2cnc3c(NC(C)=O)cc(-c4cc(F)ccc4OC)cn23)c1 | 36.5% [at 12.5 µM] |
| COc1ccc(S(=O)(=O)N(C)C[C@H]2OCCCC[C@@H](C)Oc3ccc(NC(=O)CCC(F)(F)F)cc3C(=O)N([C@@H](C)CO)C[C@H]2C)cc1 | 16.9% |
| O=C(Oc1ccc(C(=S)N2CCOCC2)cc1)c1ccc(F)cc1 | 330% [at 12.5 µM] (active) |
| COc1ccc(S(=O)(=O)Nc2ccc3c(c2)C(=O)N([C@@H](C)CO)C[C@@H](C)[C@H](CN(C)C(=O)CCC(F)(F)F)OCCCC[C@H](C)O3)cc1 | -1.47% |
| CC(=O)Nc1ccc2nc(NC(=O)CS(=O)(=O)c3ccc(F)cc3)sc2c1 | 5.07% [at 12.5 µM] |
| O=C(/C=C/c1ccc2c(c1)OCCO2)c1ccc(O)cc1 | 7.01% [at 12.5 µM] |
| COc1cccc(-n2cc3c(c2-c2ccccc2)c(=O)n(C)c(=O)n3C)c1 | 13% [at 12.5 µM] |
